Assay [1] addresses PU.1 (IVT) (UniProt P17947 1-270). Kind of assay: protein-binding microarray (PBM); 20 mM HEPES pH 7.9, 100 mM NaCl, 1 mM DTT, 0.2 mg/mL BSA, 0.02% Triton X-100, 2% milk, 0.4 mg/mL salmon testes DNA; 1 h; temperature not stated; high values mean tight binding. Particulars: dsDNA, one strand shown. A digest of the protocol:
(§1)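 Full-length untagged PU.1 was made by coupled human in vitro transcription/translation. It was bound for 1 h to custom double-stranded DNA microarrays carrying 20-bp genomic sites and single-nucleotide variants, 10 probes per site (5 per orientation). The binding buffer was HEPES pH 7.9 with 100 mM NaCl, 2% milk and salmon testes DNA. Bound protein was detected with anti-PU.1 and then a fluorescent secondary antibody. Binding is a z-score from scanned fluorescence after linear-regression normalisation.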

Assay [2] has the same target. The description is as above. The conditions noted are these: dsDNA, one strand shown. A digest of the protocol:
as §1
This is another data set of the same source.

Over roughly 3,700 sequences, “z-score” has its median near 4; the highest 2% begin near 8.4. Only a selection was taken, and the highest values are over-represented in it overall.

Take “GCCTAGCACCGAAAGGGGAAGTGCTAAAAGTGCTAGGTCTTGATTCGCTTGACGCTGCTG”: the binding signal in assay [1] was determined as 6.97 z-score.
The same measure, in the same setting: to “GCCTAGCACGAAAAGGGGAAGTGCTGGGGGTGCTAGGTCTTGATTCGCTTGACGCTGCTG” belongs 7.77 z-score; to “GCCTAGCACGAAAAGCGGAAGTGGTGTGGGTGCTAGGTCTTGATTCGCTTGACGCTGCTG”, 8.61 z-score.
In assay [2], “GCCTAGCACCAAAAAGGGAAGTGGAAGCTGTGCTAGGTCTTGATTCGCTTGACGCTGCTG” gave a binding signal of 6.2 z-score.
As for “GCCTAGCACCAAAAGCGGAAGTGGTGCCTGTGCTAGGTCTTGATTCGCTTGACGCTGCTG”, the binding signal in assay [1] turned out to be 8.56 z-score.
“GCCTAGCACGAAAGGAGGAAGTGGAGGGTGTGCTAGGTCTTGATTCGCTTGACGCTGCTG”: the binding signal in assay [2] turned out to be 5.92 z-score.
Consider “GCCTAGCACCAAAAAAGGAAGTGGCTGTGGTGCTAGGTCTTGATTCGCTTGACGCTGCTG”, for which, in assay [1], the binding signal stood at 5.51 z-score.
The same measure, in the same setting: to “GCCTAGCACAAAAAAAGGAAAGGAAAGTAGTGCTAGGTCTTGATTCGCTTGACGCTGCTG” belongs 1.27 z-score; to “GCCTAGCACAAATAGAGGAAGTGGAATGGGTGCTAGGTCTTGATTCGCTTGACGCTGCTG”, 7.2 z-score; to “GCCTAGCACAAAATGAGGAAGTACCCTCTGTGCTAGGTCTTGATTCGCTTGACGCTGCTG”, 8.28 z-score.
The sequence “GCCTAGCACAAAATGAGGAACTGCTGTCTGTGCTAGGTCTTGATTCGCTTGACGCTGCTG” came in with a binding signal in assay [1] of 6.9 z-score.
For “GCCTAGCACAAAATGAGGAAGTGAACAAAGTGCTAGGTCTTGATTCGCTTGACGCTGCTG”, in assay [1], the binding signal was 8.02 z-score.
The same measure, in the same setting: the same measure for “GCCTAGCACAAAATGAGGAAGTGACTTTGGTGCTAGGTCTTGATTCGCTTGACGCTGCTG”: 8.87 z-score; for “GCCTAGCACAAAATGAGGAAGTGCTTCTAGTGCTAGGTCTTGATTCGCTTGACGCTGCTG”: 8.37 z-score; for “GCCTAGCACAAAATGAGGAAGTGAGCTAAGTGCTAGGTCTTGATTCGCTTGACGCTGCTG”: 7.94 z-score.
Same read-out and setting: the same measure for “GCCTAGCACAAAATGAGGAAGTTGGATGGGTGCTAGGTCTTGATTCGCTTGACGCTGCTG”: 8.35 z-score; for “GCCTAGCACAAAATGAGGAAGTAATTCCTGTGCTAGGTCTTGATTCGCTTGACGCTGCTG”: 8.66 z-score; for “GCCTAGCACAAAATGAGGAAGTGCATTGAGTGCTAGGTCTTGATTCGCTTGACGCTGCTG”: 8.07 z-score.
The sequence “GCCTAGCACAAAAGGAGGAAGTTGGTTGGGTGCTAGGTCTTGATTCGCTTGACGCTGCTG” showed a binding signal in assay [1] of 7.62 z-score.
Same read-out and setting: to “GCCTAGCACAAAATGAGGAAGTGTGATTAGTGCTAGGTCTTGATTCGCTTGACGCTGCTG” belongs 7.8 z-score.
As for “GCCTAGCACACAATGAGGAAGTGCTGGCCGTGCTAGGTCTTGATTCGCTTGACGCTGCTG”, the binding signal in assay [2] was determined as 6.19 z-score.
The sequence “GCCTAGCACTAAAGGAGGAATTGAAACCAGTGCTAGGTCTTGATTCGCTTGACGCTGCTG” gave a binding signal in assay [1] of 1.22 z-score.
The sequence “GCCTAGCACGCCAGGAGGAAGTGGAAATGGTGCTAGGTCTTGATTCGCTTGACGCTGCTG” had a binding signal in assay [1] of 4.22 z-score.
On the same count and under the same terms, to “GCCTAGCACGACAAGAGGAAGTGCAAGATGTGCTAGGTCTTGATTCGCTTGACGCTGCTG” belongs 4.87 z-score.
Same read-out and setting: the same measure for “GCCTAGCACATATGGAGGAAGTGGAACCCGTGCTAGGTCTTGATTCGCTTGACGCTGCTG”: 3.92 z-score.
On to “GCCTAGCACCTGCCAGGGAAGTGTAAGCAGTGCTAGGTCTTGATTCGCTTGACGCTGCTG”, for which the binding signal in assay [2] turned out to be 0.66 z-score.
In the case of “GCCTAGCACAAAAAGAAGAAGTGGGGCTTGTGCTAGGTCTTGATTCGCTTGACGCTGCTG”, the binding signal in assay [2] was 4.26 z-score.
On to “GCCTAGCACTGAAAGGGGAAGTCTTTTTAGTGCTAGGTCTTGATTCGCTTGACGCTGCTG”, for which the binding signal in assay [1] is 6.55 z-score.
On the same count and under the same terms, to “GCCTAGCACAAAATGAGGAAGTGCTGGCAGTGCTAGGTCTTGATTCGCTTGACGCTGCTG” belongs 8.14 z-score; to “GCCTAGCACAAAATGAGGAAGTGGCTTTGGTGCTAGGTCTTGATTCGCTTGACGCTGCTG”, 8.37 z-score.
The sequence “GCCTAGCACAAAATGAGGAAGTGGAAGGGGTGCTAGGTCTTGATTCGCTTGACGCTGCTG” showed a binding signal in assay [1] of 8.15 z-score.
For the sequence “GCCTAGCACTAAATGAGGAAGTGTGCTGTGTGCTAGGTCTTGATTCGCTTGACGCTGCTG”, the binding signal in assay [1] is 7.74 z-score.
Turning to “GCCTAGCACAAAAAAAGGAAGTGGACCGTGTGCTAGGTCTTGATTCGCTTGACGCTGCTG”, in assay [2], the binding signal was determined as 6.55 z-score.
For the sequence “GCCTAGCACAAAAAGAGGAAGTCAGTTTGGTGCTAGGTCTTGATTCGCTTGACGCTGCTG”, in assay [1], the binding signal stood at 8.4 z-score.
As to “GCCTAGCACAAAAAAAGGAAGTGATAGCCGTGCTAGGTCTTGATTCGCTTGACGCTGCTG”, the binding signal in assay [2] was 6.5 z-score.
In turn, “GCCTAGCACGAAAAGAGGAAGTGTGAGATGTGCTAGGTCTTGATTCGCTTGACGCTGCTG” yielded a binding signal in assay [1] of 8.2 z-score.
Still for that read-out and setting: to “GCCTAGCACAAGAAGAGGAAGTGAGTGCTGTGCTAGGTCTTGATTCGCTTGACGCTGCTG” belongs 7.09 z-score.
In assay [2], “GCCTAGCACAAGATGAGGAAGTGAGTGTAGTGCTAGGTCTTGATTCGCTTGACGCTGCTG” had a binding signal of 6.13 z-score.
“GCCTAGCACAAAAAGAGGAAGTCTGGTGTGTGCTAGGTCTTGATTCGCTTGACGCTGCTG” displayed a binding signal in assay [1] of 8.02 z-score.
The same measure, in the same setting: the same measure for “GCCTAGCACAAAAAGAGGAAGTGATGAGTGTGCTAGGTCTTGATTCGCTTGACGCTGCTG”: 8.92 z-score; for “GCCTAGCACAAAGAGAGGAAGTACAGTTTGTGCTAGGTCTTGATTCGCTTGACGCTGCTG”: 5.35 z-score.
Still for that read-out and setting: the same measure for “GCCTAGCACGAAAAGAGGAAGTGAGATGTGTGCTAGGTCTTGATTCGCTTGACGCTGCTG”: 8.73 z-score.
On to “GCCTAGCACAAAAAGAGGAAGTGATGACCGTGCTAGGTCTTGATTCGCTTGACGCTGCTG”, for which the binding signal in assay [1] came to 8.84 z-score.
Same read-out and setting: to “GCCTAGCACGAAAAGAGGAAGTGTGAGACGTGCTAGGTCTTGATTCGCTTGACGCTGCTG” belongs 7.97 z-score.
Regarding “GCCTAGCACTTAATGAGGAAGTGCTGTCAGTGCTAGGTCTTGATTCGCTTGACGCTGCTG”, the binding signal in assay [1] was 6.5 z-score.
Sequence “GCCTAGCACTAGATGAGGAAGTACTGTGCGTGCTAGGTCTTGATTCGCTTGACGCTGCTG” came in with a binding signal in assay [2] of 6.57 z-score.
Same read-out and setting: to “GCCTAGCACTTTAACAGGAAGTGAAACCAGTGCTAGGTCTTGATTCGCTTGACGCTGCTG” belongs 4.61 z-score.
The sequence “GCCTAGCACCAAAAAGGGAAGTGGGTTGAGTGCTAGGTCTTGATTCGCTTGACGCTGCTG” showed a binding signal in assay [1] of 7.02 z-score.
In turn, “GCCTAGCACTGAAACAGGAAGTGAGACCAGTGCTAGGTCTTGATTCGCTTGACGCTGCTG” had a binding signal in assay [1] of 6.68 z-score.
Consider “GCCTAGCACGGAATAGGGAAGTGAAACTGGTGCTAGGTCTTGATTCGCTTGACGCTGCTG”, for which, in assay [2], the binding signal turned out to be 6.68 z-score.
With “GCCTAGCACGAAAAGGGGAACTGAAACTAGTGCTAGGTCTTGATTCGCTTGACGCTGCTG”, the binding signal in assay [1] was found to be 6.15 z-score.
Same read-out and setting: the same measure for “GCCTAGCACAAAAAGAGGAAGTGCACAAGGTGCTAGGTCTTGATTCGCTTGACGCTGCTG”: 8.64 z-score; for “GCCTAGCACAAAGAAAGGAAGTGGCCTGTGTGCTAGGTCTTGATTCGCTTGACGCTGCTG”: 2.71 z-score.
In assay [2], “GCCTAGCACAAAAAAAGGAAGTGAGAGCTGTGCTAGGTCTTGATTCGCTTGACGCTGCTG” registered a binding signal of 6.29 z-score.
Sequence “GCCTAGCACAAAAAGAGGAAGTGAGCTTAGTGCTAGGTCTTGATTCGCTTGACGCTGCTG” yielded a binding signal in assay [1] of 8.51 z-score.
In the case of “GCCTAGCACAAAAAGAGGAAGAGGAGGAGGTGCTAGGTCTTGATTCGCTTGACGCTGCTG”, the binding signal in assay [2] came to 5.1 z-score.
Consider “GCCTAGCACAAAAGGAGGAAGTGATCCCTGTGCTAGGTCTTGATTCGCTTGACGCTGCTG”, for which the binding signal in assay [1] stood at 6.77 z-score.
Same read-out and setting: the same measure for “GCCTAGCACAAAAGGAGGAAGTGAAAGTAGTGCTAGGTCTTGATTCGCTTGACGCTGCTG”: 6.69 z-score; for “GCCTAGCACAAAAAGAGGAAGTGCCCTGTGTGCTAGGTCTTGATTCGCTTGACGCTGCTG”: 8.56 z-score.
“GCCTAGCACAAAAGGAGGAAGTGGGGGGAGTGCTAGGTCTTGATTCGCTTGACGCTGCTG” gave a binding signal in assay [2] of 6.01 z-score.
“GCCTAGCACAAAAAGAGGAAGTGGGGGAGGTGCTAGGTCTTGATTCGCTTGACGCTGCTG”: the binding signal in assay [1] was 8.59 z-score.
In assay [1], “GCCTAGCACAAAAAAGAGAAGTGGGGGAAGTGCTAGGTCTTGATTCGCTTGACGCTGCTG” yielded a binding signal of 5.77 z-score.
The sequence “GCCTAGCACAAAAAGAGGAAGGGGAAGAAGTGCTAGGTCTTGATTCGCTTGACGCTGCTG” showed a binding signal in assay [2] of 6.26 z-score.

These data come from article PMC6451091, “NextPBM: a platform to study cell-specific transcription factor binding and cooperativity”.
